In all, about 5,500 compounds went through this assay and about 2,000 (36%) were called active. Inconclusive results (about 18%) are left out. Cut-off read from the data, not from the text of the source: active = normalized growth mostly below about 0.91 (no sharp cut-off); inconclusive = no clear call, values can overlap the other calls; inactive = mostly above about 0.92. The list shows a part of the results.
Experiment: chemical genetic growth profiling, strain panel (AID 1159580);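 note: tested at 20 µM; growth read once vehicle control cultures reached saturation at 30 °C; 1 = growth at the plate median or of vehicle wells; lower values mean less growth of the strain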
Settings: growth OD

Measured: normalized growth

NC(=O)c1ncn([C@@H]2O[C@H](CO)[C@@H](O)[C@H]2O)n1
inactive: S. cerevisiae deletion strains, locus YJR075W, strain HOC1, active compounds read low 0.989 | S. cerevisiae deletion strains, locus YKL009W, strain mrt4, active compounds read low 0.992 | S. cerevisiae deletion strains, locus YKL068W, active compounds read low 0.981 | S. cerevisiae deletion strains, locus YKL085W, strain MDH1 (second series), active compounds read low 1 | S. cerevisiae deletion strains, locus YKL085W, strain MDH1, active compounds read low 1 | S. cerevisiae deletion strains, locus YKL160W, strain elf1, active compounds read low 0.984 | S. cerevisiae deletion strains, locus YKL190W, strain CNB1, active compounds read low 0.988 | S. cerevisiae deletion strains, locus YKR001C, strain vps1, active compounds read low 0.984 | S. cerevisiae deletion strains, locus YKR026C, strain gcn3, active compounds read low 0.984 | S. cerevisiae deletion strains, locus YKR091W, strain srl3, active compounds read low 0.982 | S. cerevisiae deletion strains, locus YLL001W, strain dnm1, active compounds read low 0.984 | S. cerevisiae deletion strains, locus YLL026W, active compounds read low 0.984 | S. cerevisiae deletion strains, locus YLL041C, strain sdh2, active compounds read low 0.983 | S. cerevisiae deletion strains, locus YLR027C, strain aat2, active compounds read low 0.983 | S. cerevisiae deletion strains, locus YLR039C, strain RIC1, active compounds read low 1.01 | S. cerevisiae deletion strains, locus YLR058C, strain SHM2, active compounds read low 0.999 | S. cerevisiae deletion strains, locus YLR102C, strain apc9, active compounds read low 0.998 | S. cerevisiae deletion strains, locus YLR113W, strain HOG1, active compounds read low 0.977 | S. cerevisiae deletion strains, locus YLR221C, strain rsa3, active compounds read low 0.982 | S. cerevisiae deletion strains, locus YLR258W, strain gsy2, active compounds read low 0.98 | S. cerevisiae deletion strains, locus YLR262C, strain YPT6 (second series), active compounds read low 0.987 | S. cerevisiae deletion strains, locus YLR262C, strain YPT6, active compounds read low 0.977 | S. cerevisiae deletion strains, locus YLR268W, strain sec22, active compounds read low 0.987 | S. cerevisiae deletion strains, locus YLR320W, strain mms22, active compounds read low 0.993 | S. cerevisiae deletion strains, locus YLR330W, strain CHS5, active compounds read low 0.989 | S. cerevisiae deletion strains, locus YLR342W, strain FKS1 (second series), active compounds read low 0.991 | S. cerevisiae deletion strains, locus YLR342W, strain FKS1, active compounds read low 0.985 | S. cerevisiae deletion strains, locus YLR357W, strain rsc2, active compounds read low 0.995 | S. cerevisiae deletion strains, locus YLR370C, strain arc18, active compounds read low 0.984 | S. cerevisiae deletion strains, locus YLR371W, strain rom2, active compounds read low 0.985 | S. cerevisiae deletion strains, locus YLR384C, strain iki3, active compounds read low 0.979 | S. cerevisiae deletion strains, locus YLR418C, strain cdc73, active compounds read low 1.03 | S. cerevisiae deletion strains, locus YML016C, strain PPZ1, active compounds read low 1 | S. cerevisiae deletion strains, locus YML032C, strain rad52, active compounds read low 0.988 | S. cerevisiae deletion strains, locus YML120C, strain ndi1, active compounds read low 0.99 | S. cerevisiae deletion strains, locus YML124C, strain tub3, active compounds read low 0.985 | S. cerevisiae deletion strains, locus YMR058W, strain fet3, active compounds read low 0.998 | S. cerevisiae deletion strains, locus YMR078C, strain ctf18, active compounds read low 0.979 | S. cerevisiae deletion strains, locus YMR125W, strain sto1, active compounds read low 0.991 | S. cerevisiae deletion strains, locus YMR129W, active compounds read low 0.997 | S. cerevisiae deletion strains, locus YMR205C, strain PFK2, active compounds read low 0.996 | S. cerevisiae deletion strains, locus YMR223W, strain ubp8, active compounds read low 0.989 | S. cerevisiae deletion strains, locus YMR231W, strain pep5, active compounds read low 0.974 | S. cerevisiae deletion strains, locus YMR263W, strain SAP30, active compounds read low 0.986 | S. cerevisiae deletion strains, locus YMR307W, strain GAS1, active compounds read low 1 | S. cerevisiae deletion strains, locus YNL067W, strain RPL9B, active compounds read low 1 | S. cerevisiae deletion strains, locus YNL071W, strain lat1, active compounds read low 0.988 | S. cerevisiae deletion strains, locus YNL128W, strain TEP1, active compounds read low 1 | S. cerevisiae deletion strains, locus YNL153C, strain GIM3, active compounds read low 1 | S. cerevisiae deletion strains, locus YNL183C, strain NPR1, active compounds read low 0.933 | S. cerevisiae deletion strains, locus YNL209W, strain ssb2, active compounds read low 1 | S. cerevisiae deletion strains, locus YNL233W, strain BNI4, active compounds read low 1.01 | S. cerevisiae deletion strains, locus YNL248C, strain rpa49, active compounds read low 0.986 | S. cerevisiae deletion strains, locus YNL250W, strain rad50, active compounds read low 0.989 | S. cerevisiae deletion strains, locus YNL271C, strain bni1, active compounds read low 0.994 | S. cerevisiae deletion strains, locus YNL298W, strain CLA4, active compounds read low 0.97 | S. cerevisiae deletion strains, locus YNL307C, strain MCK1, active compounds read low 1 | S. cerevisiae deletion strains, locus YNL322C, strain KRE1 (second series), active compounds read low 0.979 | S. cerevisiae deletion strains, locus YNL322C, strain KRE1, active compounds read low 1 | S. cerevisiae deletion strains, locus YNR049C, strain mso1, active compounds read low 0.986 | S. cerevisiae deletion strains, locus YNR052C, strain pop2, active compounds read low 0.977 | S. cerevisiae deletion strains, locus YOL006C, strain TOP1, active compounds read low 1.05 | S. cerevisiae deletion strains, locus YOL012C, strain htz1 1.07 | S. cerevisiae deletion strains, locus YOL147C, strain pex11, active compounds read low 0.981 | S. cerevisiae deletion strains, locus YOR001W, strain rrp6, active compounds read low 0.982 | S. cerevisiae deletion strains, locus YOR061W, strain CKA2, active compounds read low 0.998 | S. cerevisiae deletion strains, locus YOR069W, strain VPS5, active compounds read low 1 | S. cerevisiae deletion strains, locus YOR070C, strain gyp1, active compounds read low 0.98 | S. cerevisiae deletion strains, locus YOR080W, strain dia2, active compounds read low 0.979 | S. cerevisiae deletion strains, locus YOR083W, strain WHI5, active compounds read low 0.986 | S. cerevisiae deletion strains, locus YOR106W, strain vam3, active compounds read low 0.989 | S. cerevisiae deletion strains, locus YOR136W, strain idh2, active compounds read low 0.984 | S. cerevisiae deletion strains, locus YOR144C, strain elg1, active compounds read low 0.985 | S. cerevisiae deletion strains, locus YOR184W, strain ser1, active compounds read low 0.992 | S. cerevisiae deletion strains, locus YOR231W, strain MKK1, active compounds read low 0.975 | S. cerevisiae deletion strains, locus YOR265W, strain rbl2, active compounds read low 0.972 | S. cerevisiae deletion strains, locus YOR270C, strain vph1, active compounds read low 1.02 | S. cerevisiae deletion strains, locus YOR290C, strain snf2, active compounds read low 0.976 | S. cerevisiae deletion strains, locus YOR316C, strain cot1, active compounds read low 0.99 | S. cerevisiae deletion strains, locus YPL051W, strain arl3, active compounds read low 0.98 | S. cerevisiae deletion strains, locus YPL055C, strain LGE1, active compounds read low 0.951 | S. cerevisiae deletion strains, locus YPL078C, strain atp4, active compounds read low 0.992 | S. cerevisiae deletion strains, locus YPL106C, strain sse1, active compounds read low 0.939 | S. cerevisiae deletion strains, locus YPL240C, strain hsp82, active compounds read low 0.992 | S. cerevisiae deletion strains, locus YPL241C, strain CIN2, active compounds read low 0.985 | S. cerevisiae deletion strains, locus YPL256C, strain CLN2, active compounds read low 0.981 | S. cerevisiae deletion strains, locus YPR119W, strain clb2, active compounds read low 0.985 | S. cerevisiae deletion strains, locus YPR141C, strain kar3, active compounds read low 0.989 | S. cerevisiae deletion strains, locus YPR163C, strain tif3, active compounds read low 0.978 | S. cerevisiae deletion strains, locus YPR167C, strain met16, active compounds read low 0.995 | S. cerevisiae deletion strains, strain wtn01, active compounds read low 0.983 | S. cerevisiae strains, strain wild type, active compounds read low 0.996
